Measured values as given in paper PMC5700166.
Positions count from the first letter of the chain named.

Assays:
Experiment in all cases: protein-binding microarray (PBM); PBM: ~300 nM protein, 6 mM HEPES pH 7.8, 80 mM KCl, 0.5 mM EDTA, 0.5 mM EGTA, 6% glycerol, 35 ng/ul poly-dIdC, 1% milk, 1 h, room temperature; Ap Aiptasia and Nv Nematostella (sea anemones) / Co Capsaspora / Aq Amphimedon (sponge) / Dm Drosophila / Hu human; RHD is the Rel homology domain; high values mean tight binding
Conditions in all cases: dsDNA, one strand shown
GST-Ap-NF-kB RHD = target: T1, GST-Ap-NF-kB RHD (Exaiptasia pallida (Aiptasia), UniProt A0A913YAJ5 2-422)
T1 sequence: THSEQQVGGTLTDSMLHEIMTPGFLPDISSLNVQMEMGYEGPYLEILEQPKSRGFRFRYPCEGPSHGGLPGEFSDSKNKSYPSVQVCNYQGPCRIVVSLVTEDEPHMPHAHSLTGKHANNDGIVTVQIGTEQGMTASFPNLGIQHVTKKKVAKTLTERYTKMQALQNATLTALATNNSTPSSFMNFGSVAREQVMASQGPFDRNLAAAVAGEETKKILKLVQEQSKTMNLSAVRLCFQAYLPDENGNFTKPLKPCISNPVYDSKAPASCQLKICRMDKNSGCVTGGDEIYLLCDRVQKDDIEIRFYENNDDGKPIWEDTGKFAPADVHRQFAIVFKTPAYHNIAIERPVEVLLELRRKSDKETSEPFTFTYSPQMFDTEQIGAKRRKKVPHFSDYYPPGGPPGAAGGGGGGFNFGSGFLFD

[1] = target: T2, GST-Nv-NF-kB (Cys allele) (Nematostella vectensis, UniProt E5G601 2-411)
T2 sequence: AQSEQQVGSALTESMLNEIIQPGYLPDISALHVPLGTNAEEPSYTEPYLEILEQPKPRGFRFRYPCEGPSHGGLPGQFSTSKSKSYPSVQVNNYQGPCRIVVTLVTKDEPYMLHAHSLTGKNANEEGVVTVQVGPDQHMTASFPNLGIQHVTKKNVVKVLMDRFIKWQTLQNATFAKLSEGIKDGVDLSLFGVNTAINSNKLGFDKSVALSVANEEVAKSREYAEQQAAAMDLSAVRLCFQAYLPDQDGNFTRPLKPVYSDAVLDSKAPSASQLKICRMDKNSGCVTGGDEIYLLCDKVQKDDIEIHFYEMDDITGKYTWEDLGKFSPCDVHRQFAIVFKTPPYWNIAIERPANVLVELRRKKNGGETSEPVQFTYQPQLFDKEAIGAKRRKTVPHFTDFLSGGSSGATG

[2] = target: T3, GST-Nv-NF-kB (Ser allele) (Nematostella vectensis, UniProt A7UNT2 2-411)
T3 sequence: T2 sequence with Q21R, C66S, S207N, E215Q, V217A, E225K, A268E, D399E

GST-Co-NF-kB = target: T4, GST-Co-NF-kB (Capsaspora owczarzaki, UniProt F1ARL5 200-546)
T4 sequence: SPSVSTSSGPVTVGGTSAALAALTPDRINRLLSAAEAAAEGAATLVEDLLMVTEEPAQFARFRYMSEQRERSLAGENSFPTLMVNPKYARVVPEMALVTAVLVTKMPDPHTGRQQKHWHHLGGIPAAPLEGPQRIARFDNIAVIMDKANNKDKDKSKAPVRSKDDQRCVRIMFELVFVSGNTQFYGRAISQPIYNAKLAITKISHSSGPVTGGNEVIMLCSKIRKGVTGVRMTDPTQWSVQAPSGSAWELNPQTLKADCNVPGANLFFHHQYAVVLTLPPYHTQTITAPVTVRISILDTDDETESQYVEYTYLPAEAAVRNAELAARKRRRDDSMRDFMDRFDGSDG

GST-Dm-Relish = target: T5, GST-Dm-Relish (Drosophila melanogaster, UniProt Q94527 99-473)
T5 sequence: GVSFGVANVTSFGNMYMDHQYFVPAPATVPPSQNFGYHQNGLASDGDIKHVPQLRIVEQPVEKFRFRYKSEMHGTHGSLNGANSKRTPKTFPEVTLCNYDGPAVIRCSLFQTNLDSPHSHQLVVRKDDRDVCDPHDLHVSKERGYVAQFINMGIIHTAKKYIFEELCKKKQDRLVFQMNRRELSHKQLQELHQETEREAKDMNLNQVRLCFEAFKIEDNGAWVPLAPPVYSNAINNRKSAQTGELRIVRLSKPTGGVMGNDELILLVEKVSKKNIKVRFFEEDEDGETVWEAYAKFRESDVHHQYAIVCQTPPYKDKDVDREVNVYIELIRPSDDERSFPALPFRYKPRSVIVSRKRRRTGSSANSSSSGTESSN

GST-Aq-NF-kB = target: T6, GST-Aq-NF-kB (Amphimedon queenslandica, UniProt A9Y5G7 2-389)
T6 sequence: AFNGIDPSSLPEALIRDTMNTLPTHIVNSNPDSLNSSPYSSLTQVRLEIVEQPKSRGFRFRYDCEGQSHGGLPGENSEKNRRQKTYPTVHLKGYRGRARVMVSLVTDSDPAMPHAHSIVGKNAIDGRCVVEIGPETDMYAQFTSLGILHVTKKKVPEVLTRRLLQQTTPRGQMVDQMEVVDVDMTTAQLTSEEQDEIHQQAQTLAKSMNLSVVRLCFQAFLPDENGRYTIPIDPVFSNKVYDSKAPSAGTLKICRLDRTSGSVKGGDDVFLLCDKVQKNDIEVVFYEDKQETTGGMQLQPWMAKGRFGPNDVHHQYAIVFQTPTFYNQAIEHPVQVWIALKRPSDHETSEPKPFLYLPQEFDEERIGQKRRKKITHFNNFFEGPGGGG

GST-Hu-p50 = GST-Hu-p50 (Homo sapiens, UniProt P19838 7-356)
Sequence of GST-Hu-p50 (P19838 7-356): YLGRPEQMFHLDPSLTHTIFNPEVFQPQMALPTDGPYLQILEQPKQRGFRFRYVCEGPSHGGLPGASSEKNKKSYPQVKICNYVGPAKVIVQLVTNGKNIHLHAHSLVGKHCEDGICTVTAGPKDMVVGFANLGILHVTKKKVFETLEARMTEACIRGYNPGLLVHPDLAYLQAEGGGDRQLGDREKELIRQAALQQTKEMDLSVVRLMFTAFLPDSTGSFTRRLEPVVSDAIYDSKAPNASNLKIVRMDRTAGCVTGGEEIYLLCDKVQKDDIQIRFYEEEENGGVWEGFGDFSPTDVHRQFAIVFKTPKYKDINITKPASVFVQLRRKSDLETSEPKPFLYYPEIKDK

| Sequence | binding signal (GST-Ap-NF-kB RHD) [z-score] | binding signal [1] [z-score] | binding signal [2] [z-score] | binding signal (GST-Co-NF-kB) [z-score] | binding signal (GST-Dm-Relish) [z-score] | binding signal (GST-Aq-NF-kB) [z-score] | binding signal (GST-Hu-p50) [z-score] |
| --- | --- | --- | --- | --- | --- | --- | --- |
| CCGATTAACATCAGGGGGAAGGATGATGTTAATCGGGTCTTGATTCGCTTGACGCTGCTG | 4.09 | 5.38 | 5.53 | 7.14 | 2.47 | 4.48 | 4.08 |
| CCGATTAACATCAAAGTCCCGGGTGATGTTAATCGGGTCTTGATTCGCTTGACGCTGCTG | 4.32 | 3.61 | 3.64 | 1.85 | 4.38 | 3.49 | 3.83 |
| CCGATTAACATCAAAAACCCCCATGATGTTAATCGGGTCTTGATTCGCTTGACGCTGCTG | 9.51 | 8.21 | 9 | 3.93 | 9.82 | 7.68 | 7.91 |
| CCGATTAACATCACCCCACCCCCTGATGTTAATCGGGTCTTGATTCGCTTGACGCTGCTG | 3.67 | 2.66 | 3.49 | 3.94 | 4.21 | 3.4 | 3.36 |
| CCGATTAACATCAGGGAAGTACCTGATGTTAATCGGGTCTTGATTCGCTTGACGCTGCTG | 6.67 | 7.36 | 8.68 | 1.93 | 9.88 | 7.45 | 5.92 |
| CCGATTAACATCAAATACCCCCATGATGTTAATCGGGTCTTGATTCGCTTGACGCTGCTG | 6.79 | 4.49 | 4.86 | 5.57 | 3.98 | 4.48 | 5.11 |
| CCGATTAACATCAAAACTTTCCCTGATGTTAATCGGGTCTTGATTCGCTTGACGCTGCTG | 4.81 | 8.68 | 8.65 | 6.16 | 4.08 | 7.54 | 5.54 |
| CCGATTAACATCAAGGGGAATCCTGATGTTAATCGGGTCTTGATTCGCTTGACGCTGCTG | 9.67 | 11 | 10 | 5.17 | 9.09 | 7.69 | 6.99 |
| CCGATTAACATCAAAATTTCCCATGATGTTAATCGGGTCTTGATTCGCTTGACGCTGCTG | 3.99 | 6.36 | 6.16 | 5.2 | 4.56 | 5.77 | 4.79 |
| CCGATTAACATCAGGGGATTTCATGATGTTAATCGGGTCTTGATTCGCTTGACGCTGCTG | 9.36 | 9.75 | 10.8 | 3.46 | 8.36 | 6.85 | 7.42 |
| CCGATTAACATCAGGGGGGCGCATGATGTTAATCGGGTCTTGATTCGCTTGACGCTGCTG | 3.86 | 3.14 | 3.06 | 3.25 | 4.09 | 4.07 | 4.13 |
| CCGATTAACATCAGGGACCCCCCTGATGTTAATCGGGTCTTGATTCGCTTGACGCTGCTG | 8.29 | 5.59 | 4.4 | 2.66 | 9.78 | 8.21 | 5.07 |
| CCGATTAACATCACGGGAGTCCCTGATGTTAATCGGGTCTTGATTCGCTTGACGCTGCTG | 5.38 | 3.94 | 4.12 | 1.57 | 8.97 | 5.18 | 3.45 |
| CCGATTAACATCAGGATTCCCCATGATGTTAATCGGGTCTTGATTCGCTTGACGCTGCTG | 9.56 | 9.44 | 8.33 | 6.71 | 8.76 | 6.46 | 5.89 |
| CCGATTAACATCAACTACCCCCCTGATGTTAATCGGGTCTTGATTCGCTTGACGCTGCTG | 4.79 | 2.46 | 3.11 | 4.43 | 3.4 | 3.98 | 3.1 |
| CCGATTAACATCACAACTCCCCCTGATGTTAATCGGGTCTTGATTCGCTTGACGCTGCTG | 5.84 | 4.69 | 5.89 | 6.16 | 3.67 | 5.15 | 5.55 |
| CCGATTAACATCAGGGAAATCCCTGATGTTAATCGGGTCTTGATTCGCTTGACGCTGCTG | 9.75 | 11.4 | 9.68 | 4.02 | 10.3 | 10.9 | 7.17 |
| CCGATTAACATCAGGGGGAATAATGATGTTAATCGGGTCTTGATTCGCTTGACGCTGCTG | 7.08 | 7.85 | 8.87 | 10.1 | 4.96 | 5.33 | 6.75 |
| CCGATTAACATCAGGAAACCCCCTGATGTTAATCGGGTCTTGATTCGCTTGACGCTGCTG | 11.2 | 10.1 | 9.07 | 3.13 | 10.1 | 10.5 | 8.19 |
| CCGATTAACATCAGGGGGTTACCTGATGTTAATCGGGTCTTGATTCGCTTGACGCTGCTG | 8.27 | 6.63 | 5.92 | 4.04 | 9.18 | 8.61 | 5.51 |
| CCGATTAACATCAAGGGGGTTTCTGATGTTAATCGGGTCTTGATTCGCTTGACGCTGCTG | 9.41 | 8.37 | 8.76 | 2.34 | 9.83 | 7.81 | 7.39 |
| CCGATTAACATCAAAGAATCCCCTGATGTTAATCGGGTCTTGATTCGCTTGACGCTGCTG | 8.71 | 9.68 | 11.8 | 4.06 | 9.1 | 6.89 | 7.06 |
| CCGATTAACATCAGCATCCCCCCTGATGTTAATCGGGTCTTGATTCGCTTGACGCTGCTG | 5.21 | 4.99 | 4.67 | 4.85 | 4.52 | 4.67 | 5.05 |
